Experimental data as given in PubChem BioAssay (EPA / NIEHS).
Active and inactive are the calls of the source. How the source made its calls: active means hit-call score of the fitted dose curve at least 0.9, where 1 is the maximum; inactive means score below 0.9.

What was measured:
[1] = ATG_E_Box_CIS: Attagene CIS-FACTORIAL HepG2 Assay for human Enhancer Box (E-box) (AID 2282936); details: HepG2 E-box cis-reporter transcription, actives raise or lower the signal
Procedure, shortened: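 HepG2 cells transiently transfected with multiplexed cis-element reporter units, dosed 24 h; reporter mRNA quantified by RT-PCR, 6-FAM labelling, HpaI digestion and capillary electrophoresis. E-box (USF1) signal fitted bidirectionally vs DMSO.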

[2] = ATG_M_61_CIS: Attagene CIS-FACTORIAL HepG2 Assay for M61 Transcription Factor (Internal Marker) (AID 2282937); details: HepG2 Attagene CIS-FACTORIAL M61 internal marker reporter; actives raise or lower the signal
Procedure, shortened: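 Using transiently transfected HepG2 liver cells, reporter transcript levels were assessed 24 h post-dosing by RT-PCR and capillary electrophoresis. Changes in either direction were fitted relative to DMSO controls.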

[3] = ATG_EGR_CIS: Attagene CIS-FACTORIAL HepG2 Assay for human Early Growth Response 1 (EGR1) (AID 2282938); details: HepG2 Attagene CIS-FACTORIAL EGR reporter mRNA; actives raise or lower the signal
Procedure, shortened: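 Fluorescent capillary-electrophoresis signal of reporter cDNA fragments serves as read-out. HepG2 cells bear transiently transfected cis-promoter reporter units and are exposed 24 h; gain- or loss-of-signal is fitted against DMSO.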

[4] = ATG_M_19_CIS: Attagene CIS-FACTORIAL HepG2 Assay for M19 Transcription Factor (Internal Marker) (AID 2282939); details: HepG2 Attagene CIS-FACTORIAL M19 internal marker reporter; actives raise or lower the signal
Procedure, shortened: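 In this multiplexed cell assay, transiently transfected HepG2 reporter units report endogenous transcription-factor activity; after 24 hours of treatment, labelled reporter cDNA fragments are quantified by capillary electrophoresis and fitted bidirectionally against DMSO.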

[5] = ATG_Ets_CIS: Attagene CIS-FACTORIAL HepG2 Assay for human Erythroblast Transformation Specific (ETS) (AID 2282941); details: HepG2 ETS cis-reporter transcription, actives raise or lower the signal
Procedure, shortened: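 HepG2 cells transiently transfected with cis-promoter reporter transcription units were dosed for 24 h; reporter mRNA was measured by RT-PCR, 6-FAM primer extension, HpaI digestion and capillary electrophoresis, with bidirectional fitting against DMSO baseline.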

[6] = target: Hepatocyte nuclear factor 3-beta (Homo sapiens) (UniProt Q9Y261); experiment: ATG_FoxA2_CIS: Attagene CIS-FACTORIAL HepG2 Assay for human Forkhead box A2 (FOXA2) (AID 2282942); details: HepG2 cis-reporter transcription factor activity, 24 h; actives raise or lower the signal
Chain of Hepatocyte nuclear factor 3-beta (Homo sapiens) (Q9Y261 whole entry, looked up, the tested form may be a part): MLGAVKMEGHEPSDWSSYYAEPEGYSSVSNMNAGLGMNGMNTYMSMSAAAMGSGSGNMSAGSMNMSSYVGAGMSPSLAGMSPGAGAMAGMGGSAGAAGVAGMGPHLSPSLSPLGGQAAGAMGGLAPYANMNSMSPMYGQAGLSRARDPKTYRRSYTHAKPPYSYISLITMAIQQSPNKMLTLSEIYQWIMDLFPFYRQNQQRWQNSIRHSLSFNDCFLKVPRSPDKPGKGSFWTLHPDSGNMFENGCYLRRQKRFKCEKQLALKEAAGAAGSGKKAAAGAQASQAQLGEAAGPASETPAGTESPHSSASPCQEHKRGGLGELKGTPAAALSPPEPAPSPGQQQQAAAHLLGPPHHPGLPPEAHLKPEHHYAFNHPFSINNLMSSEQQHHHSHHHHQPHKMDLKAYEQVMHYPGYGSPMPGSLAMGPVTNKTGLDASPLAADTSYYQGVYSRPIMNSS
Procedure, shortened: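 Fluorescence signal of reporter cDNA fragments, separated by capillary electrophoresis, reflects endogenous transcription factor activity in transfected HepG2 after 24 h. Both increases and decreases fitted against DMSO.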

[7] = ATG_FoxO_CIS: Attagene CIS-FACTORIAL HepG2 Assay for human Forkhead box O (FoxO) (AID 2282943); details: HepG2 Attagene cis-reporter, FoxO element, mRNA; actives raise or lower the signal
Procedure, shortened: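 HepG2 cells transiently transfected with cis-element-driven reporter units report endogenous FoxO activity. After 24 h chemical exposure, reporter mRNA quantified by RT-PCR, fluorescent labeling, HpaI digestion and capillary electrophoresis; bidirectional fit versus DMSO.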

[8] = ATG_GATA_CIS: Attagene CIS-FACTORIAL HepG2 Assay for human GATA Binding Protein (AID 2282944); details: HepG2 GATA cis-element reporter, Attagene multiplex mRNA; actives raise or lower the signal
Procedure, shortened: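 Measures endogenous transcription factor-driven reporter mRNA in HepG2 cells transiently carrying cis-regulated constructs. 24 h dosing; RNA via oligo(dT) reverse transcription, PCR, HpaI digestion, capillary electrophoresis; fitted relative to DMSO.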

[9] = ATG_GLI_CIS: Attagene CIS-FACTORIAL HepG2 Assay for human Zinc Finger Protein GLI1 (AID 2282945); details: HepG2, Attagene cis-factorial reporter mRNA, GLI element; actives raise or lower the signal
Procedure, shortened: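 Transiently transfected HepG2 cells report endogenous transcription factor activity via cis-element-driven reporter units. After 24 h compound exposure, reporter mRNA was measured by RT-PCR with capillary electrophoresis; bidirectional fitting against DMSO baseline.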

[10] = target: Bile acid receptor (Homo sapiens) (UniProt Q96RI1); experiment: ATG_IR1_CIS: Attagene CIS-FACTORIAL HepG2 Assay for human Nuclear Receptor Subfamily 1 Group H Member 4 (NR1H4), IR1 submotif (AID 2282946); details: IR1 reporter transcription, actives raise or lower the signal
Chain of Bile acid receptor (Homo sapiens) (Q96RI1 whole entry, looked up): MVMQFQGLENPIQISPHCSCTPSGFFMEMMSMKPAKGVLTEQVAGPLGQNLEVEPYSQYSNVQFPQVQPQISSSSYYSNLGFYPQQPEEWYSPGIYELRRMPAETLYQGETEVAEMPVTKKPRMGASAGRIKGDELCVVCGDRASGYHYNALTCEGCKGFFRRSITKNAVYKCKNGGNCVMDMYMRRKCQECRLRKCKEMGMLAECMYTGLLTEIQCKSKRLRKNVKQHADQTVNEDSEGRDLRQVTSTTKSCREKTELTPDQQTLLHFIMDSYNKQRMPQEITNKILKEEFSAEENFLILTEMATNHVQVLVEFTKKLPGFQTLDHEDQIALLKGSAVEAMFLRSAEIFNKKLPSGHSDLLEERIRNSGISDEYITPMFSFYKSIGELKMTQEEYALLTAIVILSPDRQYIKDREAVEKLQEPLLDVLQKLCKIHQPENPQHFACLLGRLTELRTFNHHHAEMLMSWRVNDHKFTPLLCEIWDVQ
Procedure, shortened: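 HepG2 cells transiently transfected with multiple cis-promoter-driven reporter units to measure endogenous transcription factor activity; 24 h exposure. Reporter mRNA read by RT-PCR, FAM labelling, HpaI digestion and capillary electrophoresis. Bidirectional fit versus DMSO.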

[11] = ATG_GRE_CIS: Attagene CIS-FACTORIAL HepG2 Assay for human Glucocorticoid Response Elements (GRE) (AID 2282947); details: HepG2 GRE cis-reporter, Attagene multiplex mRNA; actives raise or lower the signal
Procedure, shortened: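 Transiently transfected HepG2 cells carrying GRE cis-reporter units (endogenous TF activity) dosed 24 h; reporter mRNA quantified by RT-PCR, 6-FAM labelling, HpaI digestion and capillary electrophoresis. Bidirectional fit versus DMSO baseline.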

[12] = ATG_ISRE_CIS: Attagene CIS-FACTORIAL HepG2 Assay for human Interferon Regulatory Factor 1 (IRF1) binding to an Interferon-Stimulated Response Element (ISRE) (AID 2282948); details: HepG2 ISRE cis-reporter (Attagene), mRNA transcription readout; actives raise or lower the signal
Procedure, shortened: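 HepG2 cells transiently transfected with multiplexed cis-promoter reporter units; after 24 h compound exposure, reporter mRNA quantified by RT-PCR, FAM labelling, HpaI digestion and capillary electrophoresis. Bidirectional fit versus DMSO baseline.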

[13] = ATG_M_32_CIS: Attagene CIS-FACTORIAL HepG2 Assay for M32 Transcription Factor (Internal Marker) (AID 2282949); details: HepG2 Attagene cis-factorial M32 reporter, mRNA; actives raise or lower the signal;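 further: background control marker of the multiplexed CIS panel rather than a real target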
Procedure, shortened: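 HepG2 cells transiently transfected with multiplexed cis-regulated reporter units, dosed 24 h. Reporter mRNA quantified by RT-PCR, 6-FAM labelling, HpaI digestion and capillary electrophoresis; bidirectional fit vs DMSO.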

[14] = target: Hypoxia-inducible factor 1-alpha (Homo sapiens) (UniProt Q16665); experiment: ATG_HIF1a_CIS: Attagene CIS-FACTORIAL HepG2 Assay for human Hypoxia Inducible Factor 1 (HIF1A) (AID 2282951); details: HepG2 Attagene cis-factorial HIF1a reporter transcription; actives raise or lower the signal
Chain of Hypoxia-inducible factor 1-alpha (Homo sapiens) (Q16665 whole entry, looked up): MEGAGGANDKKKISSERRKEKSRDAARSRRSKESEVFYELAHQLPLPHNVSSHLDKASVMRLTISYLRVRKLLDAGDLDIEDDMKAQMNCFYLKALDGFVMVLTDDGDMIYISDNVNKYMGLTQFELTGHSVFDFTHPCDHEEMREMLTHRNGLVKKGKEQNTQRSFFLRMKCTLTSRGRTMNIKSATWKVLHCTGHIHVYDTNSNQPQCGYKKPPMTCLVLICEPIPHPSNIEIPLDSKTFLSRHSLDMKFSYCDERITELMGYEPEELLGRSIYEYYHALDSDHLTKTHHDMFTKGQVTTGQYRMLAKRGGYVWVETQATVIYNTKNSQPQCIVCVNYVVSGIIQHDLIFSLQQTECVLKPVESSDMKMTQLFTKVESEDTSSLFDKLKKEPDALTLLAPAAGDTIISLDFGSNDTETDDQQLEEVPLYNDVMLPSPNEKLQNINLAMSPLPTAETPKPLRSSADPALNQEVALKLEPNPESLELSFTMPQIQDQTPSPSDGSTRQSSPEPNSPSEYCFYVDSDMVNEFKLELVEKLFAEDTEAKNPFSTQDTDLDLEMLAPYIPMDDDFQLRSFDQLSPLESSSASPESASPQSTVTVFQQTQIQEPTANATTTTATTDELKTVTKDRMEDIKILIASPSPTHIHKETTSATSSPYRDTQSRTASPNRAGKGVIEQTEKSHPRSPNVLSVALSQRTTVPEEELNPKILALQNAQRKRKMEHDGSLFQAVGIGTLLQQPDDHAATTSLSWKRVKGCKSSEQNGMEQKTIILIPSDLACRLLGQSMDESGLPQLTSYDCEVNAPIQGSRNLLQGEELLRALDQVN
Procedure, shortened: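 Endogenous-TF cis reporter readout, human HepG2 cells, 24 h incubation; mRNA detected via RT-PCR and capillary electrophoresis fluorescence; DMSO-normalised bidirectional fitting.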

[15] = target: Heat shock factor protein 1 (Homo sapiens) (UniProt Q00613); experiment: ATG_HSE_CIS: Attagene CIS-FACTORIAL HepG2 Assay for human Heat Shock Transcription Factor 1 (HSE) (AID 2282953); details: HepG2 HSE cis-reporter, Attagene RNA transcription; actives raise or lower the signal
Chain of Heat shock factor protein 1 (Homo sapiens) (Q00613 whole entry, looked up): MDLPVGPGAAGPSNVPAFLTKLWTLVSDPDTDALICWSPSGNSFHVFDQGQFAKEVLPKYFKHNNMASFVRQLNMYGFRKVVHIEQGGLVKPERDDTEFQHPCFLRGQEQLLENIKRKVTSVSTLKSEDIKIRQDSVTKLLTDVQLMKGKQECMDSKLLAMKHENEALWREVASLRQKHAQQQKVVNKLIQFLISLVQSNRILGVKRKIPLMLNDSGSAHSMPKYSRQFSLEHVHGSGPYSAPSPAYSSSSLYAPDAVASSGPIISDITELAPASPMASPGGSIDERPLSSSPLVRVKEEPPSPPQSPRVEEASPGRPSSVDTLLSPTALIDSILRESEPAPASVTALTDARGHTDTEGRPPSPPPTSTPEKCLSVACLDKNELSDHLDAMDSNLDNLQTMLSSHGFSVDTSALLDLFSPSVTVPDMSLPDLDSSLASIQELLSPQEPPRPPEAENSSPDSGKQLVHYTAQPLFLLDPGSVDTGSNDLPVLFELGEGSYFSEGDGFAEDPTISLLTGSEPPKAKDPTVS
Procedure, shortened: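 Using HepG2 with transfected cis-driven reporter constructs, compound effects on endogenous factor activity are scored as reporter mRNA change at 24 h. Detection: RT-PCR, HpaI digestion, capillary electrophoresis; bidirectional fitting to DMSO.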

[16] = ATG_MRE_CIS: Attagene CIS-FACTORIAL HepG2 Assay for human Metal Responsive Element (MRE) (AID 2282954); details: HepG2 MRE cis-reporter transcription, Attagene multiplex; actives raise or lower the signal
Procedure, shortened: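 HepG2 cells transiently transfected with cis-element-driven reporter units; mRNA measured 24 h after dosing. Reporter transcripts quantified by RT-PCR, FAM labelling, HpaI digestion and capillary electrophoresis; bidirectional fit versus DMSO.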

[17] = ATG_PBREM_CIS: Attagene CIS-FACTORIAL HepG2 Assay for human Phenobarbital-responsive Enhancer Module (PBREM) (AID 2282955); details: HepG2 PBREM cis-reporter, Attagene multiplexed transcription; actives raise or lower the signal
Procedure, shortened: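 Readout: reporter mRNA, fluorescent RT-PCR fragments separated by capillary electrophoresis. System: HepG2 transiently transfected with cis-regulated reporter units. Exposure: 24 h. Analysis: bidirectional, DMSO baseline.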

[18] = ATG_M_06_CIS: Attagene CIS-FACTORIAL HepG2 Assay for M06 Transcription Factor (Internal Marker) (AID 2282950); details: HepG2 Attagene CIS-FACTORIAL M06 internal marker reporter; actives raise or lower the signal
Procedure, shortened: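 One of many multiplexed endpoints: HepG2 reporter mRNA after 24 h dosing, detected by RT-PCR and capillary electrophoresis fluorescence; gain or loss of signal analysed against DMSO.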

[19] = target: Hepatocyte nuclear factor 6 (Homo sapiens) (UniProt Q9UBC0); experiment: ATG_HNF6_CIS: Attagene CIS-FACTORIAL HepG2 Assay for human Hepatocyte Nuclear Factor 6 (HNF6) (AID 2282952); details: HepG2 Attagene cis-factorial HNF6 reporter transcription; actives raise or lower the signal
Chain of Hepatocyte nuclear factor 6 (Homo sapiens) (Q9UBC0 whole entry, looked up): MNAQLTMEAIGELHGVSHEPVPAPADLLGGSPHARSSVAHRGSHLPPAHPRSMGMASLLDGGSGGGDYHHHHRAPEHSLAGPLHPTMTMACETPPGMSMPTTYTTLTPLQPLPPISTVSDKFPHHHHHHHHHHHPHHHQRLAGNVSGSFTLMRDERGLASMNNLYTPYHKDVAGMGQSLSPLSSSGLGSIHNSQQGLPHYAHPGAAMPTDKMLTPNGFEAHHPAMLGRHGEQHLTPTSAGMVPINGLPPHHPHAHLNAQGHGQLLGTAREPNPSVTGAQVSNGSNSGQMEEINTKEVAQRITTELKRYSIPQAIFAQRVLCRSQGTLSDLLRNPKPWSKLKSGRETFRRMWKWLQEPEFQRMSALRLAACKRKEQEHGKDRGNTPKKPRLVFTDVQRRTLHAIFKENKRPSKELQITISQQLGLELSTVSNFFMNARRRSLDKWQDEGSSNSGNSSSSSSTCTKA
Procedure, shortened: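 Multiplexed mRNA reporter assay in transfected HepG2; 24 h dosing; RT-PCR plus capillary electrophoresis fluorescence; DMSO-referenced bidirectional curve fitting.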

Measured: outcome

CCN(CCC#N)c1ccc(N=Nc2ccc([N+](=O)[O-])cc2)cc1
not listed: [18] | [19]
inactive: all other assays above

Nc1ccn([C@H]2CS[C@@H](CO)O2)c(=O)n1
not listed: [10]
inactive: all other assays above

CC(C)OCCO
not listed: [10] | [16]
inactive: all other assays above

CCc1ccc(O)cc1
not listed: [10]
inactive: all other assays above
